# Reference: publication PMC11447256
# Assays:
# Coatomer subunit gamma-1 = Coatomer subunit gamma-1 (UniProt Q9Y678); assay: cross-linking mass spectrometry
# [1] = target: T-complex protein 1 subunit delta (UniProt P50991); assay: co-fractionation; cross-linking mass spectrometry
# Protein S100-A10 = Protein S100-A10 (UniProt P60903); assay: cross-link between two proteins; cross-linking mass spectrometry
# [2] = target: Phosphoglycerate kinase 2 (UniProt P07205); assay: co-fractionation; co-fractionation; cross-linking mass spectrometry
# Phosphoglycerate kinase 2, sequence (P07205 whole entry): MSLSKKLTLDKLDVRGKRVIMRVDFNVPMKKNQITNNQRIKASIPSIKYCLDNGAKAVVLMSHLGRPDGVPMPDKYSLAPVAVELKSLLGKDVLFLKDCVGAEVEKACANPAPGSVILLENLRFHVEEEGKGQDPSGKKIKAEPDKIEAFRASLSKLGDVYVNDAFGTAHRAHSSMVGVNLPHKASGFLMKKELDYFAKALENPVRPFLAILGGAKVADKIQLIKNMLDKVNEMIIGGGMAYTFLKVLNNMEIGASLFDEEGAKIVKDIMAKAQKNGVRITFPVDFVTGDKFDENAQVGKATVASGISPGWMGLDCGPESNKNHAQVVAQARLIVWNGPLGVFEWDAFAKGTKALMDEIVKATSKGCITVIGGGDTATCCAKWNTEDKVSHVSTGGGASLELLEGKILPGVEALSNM
# [3] = target: 26S proteasome non-ATPase regulatory subunit 5 (UniProt Q16401); assay: cross-link between two proteins; cross-linking mass spectrometry; two-hybrid or complementation screen
# 26S proteasome non-ATPase regulatory subunit 5, sequence (Q16401 whole entry): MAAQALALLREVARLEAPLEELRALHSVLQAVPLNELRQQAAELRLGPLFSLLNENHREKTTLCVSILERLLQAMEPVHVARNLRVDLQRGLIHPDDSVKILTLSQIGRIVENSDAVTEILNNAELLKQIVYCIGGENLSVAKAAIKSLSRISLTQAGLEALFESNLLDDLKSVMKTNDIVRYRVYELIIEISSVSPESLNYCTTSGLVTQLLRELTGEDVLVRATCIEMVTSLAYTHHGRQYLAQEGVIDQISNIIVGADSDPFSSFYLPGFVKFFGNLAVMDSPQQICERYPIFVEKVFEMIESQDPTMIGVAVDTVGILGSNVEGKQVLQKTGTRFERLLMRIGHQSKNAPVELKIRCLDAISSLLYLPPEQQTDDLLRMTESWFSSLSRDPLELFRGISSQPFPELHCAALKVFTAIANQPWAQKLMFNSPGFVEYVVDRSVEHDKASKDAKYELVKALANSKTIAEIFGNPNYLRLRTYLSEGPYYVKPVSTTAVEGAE
# Coatomer subunit gamma-1, sequence (Q9Y678 whole entry): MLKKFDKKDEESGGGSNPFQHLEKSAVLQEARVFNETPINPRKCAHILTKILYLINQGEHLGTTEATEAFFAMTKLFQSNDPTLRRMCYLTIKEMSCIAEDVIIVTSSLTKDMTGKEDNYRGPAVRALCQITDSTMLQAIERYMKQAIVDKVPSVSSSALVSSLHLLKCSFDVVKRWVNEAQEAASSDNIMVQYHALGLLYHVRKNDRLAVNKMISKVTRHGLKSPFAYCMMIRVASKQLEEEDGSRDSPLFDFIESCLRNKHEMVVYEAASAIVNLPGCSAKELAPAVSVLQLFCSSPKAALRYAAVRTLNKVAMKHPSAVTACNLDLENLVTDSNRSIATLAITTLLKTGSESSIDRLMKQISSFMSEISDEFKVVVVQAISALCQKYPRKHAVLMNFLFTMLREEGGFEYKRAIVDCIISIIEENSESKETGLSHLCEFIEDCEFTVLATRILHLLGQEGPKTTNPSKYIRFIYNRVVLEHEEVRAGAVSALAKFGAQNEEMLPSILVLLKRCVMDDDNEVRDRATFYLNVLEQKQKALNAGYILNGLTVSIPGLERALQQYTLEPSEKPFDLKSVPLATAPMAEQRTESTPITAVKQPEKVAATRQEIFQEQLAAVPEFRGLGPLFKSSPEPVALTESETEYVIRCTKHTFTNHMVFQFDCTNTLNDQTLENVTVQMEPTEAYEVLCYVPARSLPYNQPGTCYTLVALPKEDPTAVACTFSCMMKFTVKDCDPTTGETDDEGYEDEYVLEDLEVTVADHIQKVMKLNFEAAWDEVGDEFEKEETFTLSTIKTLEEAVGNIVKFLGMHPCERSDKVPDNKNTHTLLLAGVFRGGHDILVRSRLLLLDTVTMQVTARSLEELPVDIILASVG
# T-complex protein 1 subunit delta, sequence (P50991 whole entry, stated change not applied, one chain of several): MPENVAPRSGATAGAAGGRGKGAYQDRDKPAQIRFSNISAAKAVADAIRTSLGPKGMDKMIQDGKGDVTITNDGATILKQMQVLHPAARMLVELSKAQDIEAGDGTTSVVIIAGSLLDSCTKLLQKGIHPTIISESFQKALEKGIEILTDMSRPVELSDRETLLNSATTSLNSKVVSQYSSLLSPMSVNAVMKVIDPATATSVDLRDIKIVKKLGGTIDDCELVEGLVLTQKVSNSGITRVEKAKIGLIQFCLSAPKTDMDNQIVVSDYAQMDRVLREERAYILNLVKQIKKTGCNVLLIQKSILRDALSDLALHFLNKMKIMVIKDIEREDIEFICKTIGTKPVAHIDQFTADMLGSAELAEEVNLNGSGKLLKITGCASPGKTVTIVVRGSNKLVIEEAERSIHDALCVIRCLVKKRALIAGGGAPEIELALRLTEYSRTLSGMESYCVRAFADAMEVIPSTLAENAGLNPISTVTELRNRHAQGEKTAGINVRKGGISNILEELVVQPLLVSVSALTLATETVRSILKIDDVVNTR
# Protein S100-A10, sequence (P60903 whole entry): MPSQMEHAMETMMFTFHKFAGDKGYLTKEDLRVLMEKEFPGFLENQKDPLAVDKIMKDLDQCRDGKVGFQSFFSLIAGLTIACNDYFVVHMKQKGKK
substance,measurement,setting,value
"Coatomer subunit beta, P53618",listed as a hit,Coatomer subunit gamma-1,yes
"T-complex protein 1 subunit gamma, P49368",listed as a hit,[1],yes
"Putative annexin A2-like protein, A6NMY6",listed as a hit,Protein S100-A10,yes
"Phosphoglycerate kinase 1, P00558",listed as a hit,[2],yes
"26S proteasome regulatory subunit 7, P35998",listed as a hit,[3],yes
